20 molecules from PubChem BioAssay (NCI) can be followed below.

Compounds without any hit were thinned out: in the full panel of roughly 79,000, 15% have a hit. Unmarked numbers belong to inactive results. Calls of active or inactive are those of the source. No stated cut-off is given here; in the data, active means growth inhibition above about 70%; inactive means the rest.

Assay [1] can be described thus: NCI Yeast Anticancer Drug Screen. Data for the rad50 strain (AID 155).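 Further: 0% = growth of vehicle-only cultures of the same strain.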 Conditions: S. cerevisiae rad50 strain growth inhibition; at 50.0 µM; stronger effect = higher value. An outline of the steps:
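Cells are treated with compound, grown, and their growth is then scored against vehicle-only cultures of the same repair-deficient yeast strain.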

Assay [2] is described as follows: NCI Yeast Anticancer Drug Screen. Data for the mec2-1 strain (AID 157). Particulars: S. cerevisiae mec2-1 strain, at 50.0 µM, stronger effect = higher value. The method, boiled down: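 Using mec2-1 yeast: add compound, measure growth, express inhibition versus vehicle-treated cultures.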
Assay [3] is described as follows: NCI Yeast Anticancer Drug Screen. Data for the sgs1 mgt1 strain (AID 161).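 Further: 0% = growth of cultures given vehicle only.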 Conditions: S. cerevisiae sgs1 mgt1 strain, at 50.0 µM, stronger effect = higher value. The method, boiled down: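 Yeast cells carrying a defined DNA-repair defect were exposed to test compounds. Growth inhibition was measured relative to vehicle-treated controls.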
The nature of assay [4]: NCI Yeast Anticancer Drug Screen. Data for the cln2 rad14 strain (AID 165).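 Further: 0% = growth equal to vehicle treated cultures.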 Particulars: S. cerevisiae cln2 rad14 strain, at 50.0 µM, stronger effect = higher value. An outline of the steps:
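Yeast strain cln2 rad14, bearing defects in cell cycle control and DNA repair, serves as the test system; values reflect growth inhibition compared with vehicle.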

Assay [5] can be described thus: NCI Yeast Anticancer Drug Screen. Data for the bub3 strain (AID 167). Conditions: S. cerevisiae bub3 mutant strain, at 50.0 µM, stronger effect = higher value. An outline of the steps: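 Part of a panel of yeast mutants defective in DNA damage repair or cell cycle regulation. Each strain is grown with compound, and inhibition is calculated relative to solvent-treated cultures.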

Assay [6] is described as follows: NCI Yeast Anticancer Drug Screen. Data for the mlh1 rad18 strain (AID 175). Conditions: S. cerevisiae mlh1 rad18 strain growth inhibition; at 50.0 µM; stronger effect = higher value. The method, boiled down: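 Steps: expose repair-defective yeast to compound; measure growth; express inhibition against vehicle-treated controls.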

For `COc1ccc(C(C#N)N(C)C)cc1OC` (stereo not given), the growth inhibition was -16.9% in assay [1]; -13.6% in assay [2]; 8% in assay [3]; -15.1% in assay [4]; 0.75% in assay [5]; 5.15% in assay [6].

Turning to `Cc1c(C(=O)C/C(=N\O)C(=O)Nc2cc(Cl)c(Cl)cc2Cl)[n+](=O)c2ccccc2n1[O-]`, the growth inhibition was 21.8% in assay [1]; 14.3% in assay [2]; 22.1% in assay [3]; 14.7% in assay [4]; 21.4% in assay [5]; 32.4% in assay [6].

As for `CC(C)=NNC(=O)c1n[nH]c(C)c1N=NN(C)C`, the growth inhibition in assay [1] was 12.5%; in assay [2], -23.4%; in assay [3], 6.5%; in assay [4], -0.65%; in assay [5] it was -9.4%; in assay [6], 20.5%.

As for `COC(=O)c1ccc(N=NN(C)COC(C)=O)cc1`, the growth inhibition in assay [1] was 27.4%; in assay [2] it was 12%; in assay [3], 11.2%; in assay [4] it was 18.5%; in assay [5], 10.2%; in assay [6], 18.8%.

Turning to `O=C1NN2CCCN=C2c2ncccc21`, the growth inhibition in assay [1] was 15.2%; in assay [2] it was 2.1%; in assay [3], 8.1%; in assay [4], 17.1%; in assay [5] it was 2.7%; in assay [6], 20.8%.

On to `CC(O)CNC(=O)C(C)O` (stereo not given), for which the growth inhibition in assay [1] is 11.8%; in assay [2] it was -27.6%; in assay [3], -25.8%; in assay [4], -5.45%; in assay [5], 8.25%; in assay [6] it was 7.6%.

On to `CCn1c2ccccc2n2c(=O)c3c(c(C#N)c12)CCCC3`, for which the growth inhibition in assay [1] is 4.6%; in assay [2], 13.2%; in assay [3], -30.1%; in assay [4], -8.6%; in assay [5] it was -33.9%; in assay [6] it was -18.5%.

For the molecule `COc1ccc(CCN2C(=O)c3cccc4c(Br)ccc(c34)C2=O)cc1`, the growth inhibition is 23.8% in assay [1]; 1.3% in assay [2]; 18.6% in assay [3]; 14.5% in assay [4]; 44.6% in assay [5]; 35.9% in assay [6].

In the case of `Cc1cc2c(-c3ccc(Cl)cc3)oc(-c3ccc(Cl)cc3)c2cc1C`, the growth inhibition was -7.35% in assay [1]; 15.8% in assay [2]; -6.35% in assay [3]; 2.85% in assay [4]; -15.4% in assay [5]; -9.5% in assay [6].

As to `CCN(Cc1cccc(S(=O)(=O)O)c1)c1ccc(C(=C2C=CC(=[N+](C)C)C=C2)c2ccc(N(C)C)cc2)c(S(=O)(=O)O)c1`, the growth inhibition in assay [1] was 8.35%; in assay [2], 54.8%; in assay [3], 28.1%; in assay [4], -8.55%; in assay [5] it was 11.9%; in assay [6], 26.4%.

For the molecule `CC1=C(C(=O)Nc2ccccc2C)C(c2ccc(C3C(C(=O)Nc4ccccc4C)=C(C)NC(C)=C3C(=O)Nc3ccccc3C)cc2)C(C(=O)Nc2ccccc2C)=C(C)N1`, the growth inhibition in assay [1] is 65.7%; in assay [2], 65%; in assay [3], 61.2%; in assay [4], 47.8%; in assay [5], 21.6%; in assay [6], 84.6% (active).

`CN(C)c1ccc(NN=C2SC(=Nc3ccccc3)C(=Nc3ccccc3)S2)cc1`: the growth inhibition was 41.5% in assay [1]; -17.9% in assay [2]; -10.2% in assay [3]; 18.1% in assay [4]; 25.2% in assay [5]; 8.15% in assay [6].

`O=C(NNC(=O)c1ccc([N+](=O)[O-])cc1)c1ccccc1`: the growth inhibition was -5.85% in assay [1]; 13.1% in assay [2]; 15.9% in assay [3]; -30.1% in assay [4]; -13.4% in assay [5]; -16.1% in assay [6].

Consider `COC1=CCC2=C(CCO2)C1`, for which the growth inhibition in assay [1] was 5.3%; in assay [2], 0.35%; in assay [3] it was -6.9%; in assay [4] it was -18.5%; in assay [5], -7.1%; in assay [6], 1.1%.

`COCCCCCC(=O)OC`: the growth inhibition in assay [1] was 5.05%; in assay [2] it was 17.1%; in assay [3] it was 6.4%; in assay [4], 4.5%; in assay [5], -7%; in assay [6] it was 0.5%.

Regarding `Cc1cc(=O)[nH]c(=S)n1-c1nc2ccccc2o1`, the growth inhibition is -11.2% in assay [1]; 7.65% in assay [2]; -0.8% in assay [3]; -9.55% in assay [4]; -27.6% in assay [5]; 12.8% in assay [6].

As to `COc1cccc(Nc2sc(C(=O)c3cc4cc(Cl)ccc4o3)c(N)c2C#N)c1`, the growth inhibition was -11.1% in assay [1]; -8.65% in assay [2]; -20.6% in assay [3]; -2.75% in assay [4]; -3.55% in assay [5]; -7.55% in assay [6].

For `NC1CCCCC1N.O=S(=O)([O-])CCCNC1CCCCC1.O=S(=O)([O-])CCCNC1CCCCC1.[Pt+4]`, the growth inhibition in assay [1] is -6.3%; in assay [2], -8.15%; in assay [3], -15.7%; in assay [4] it was -23.6%; in assay [5] it was -21.1%; in assay [6], 15.9%.

In the case of `Cc1cc(O)c(C(c2cccnc2)c2c(O)cc(C)[nH]c2=O)c(=O)[nH]1`, the growth inhibition was 1.95% in assay [1]; -14.8% in assay [2]; -40.1% in assay [3]; 11.8% in assay [4]; -30.2% in assay [5]; 30.1% in assay [6].

Take `Cc1ccc(S(=O)(=O)N/N=C/c2cc(I)cc(I)c2O)cc1`: the growth inhibition in assay [1] is 99.5% (active); in assay [2] it was 99.3% (active); in assay [3], 99.2% (active); in assay [4], 99.4% (active); in assay [5] it was 98.3% (active); in assay [6] it was 99.1% (active).
